Data as given in PubChem BioAssay AID2156 (Johns Hopkins Ion Channel Center, 2009).
Hit rate of the full screen: of about 310,000 compounds, about 3,400 (1.1%) were called active.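 How the source made its calls: active means fluorescence ratio B-score at most minus 3 library SDs, with starting brightness B-score within 2 library SDs (cut at about -5.5 in these data); inactive means the rest, inconclusive results apart.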 Only a selection was taken, and actives are over-represented in it overall. Square brackets hold non-standard residues; d marks the D form. Peptide text beside a SMILES is read from it. * marks the point of attachment. ξ: configuration not given here. Cbz = O=C(OCc1ccccc1)*; ξL = CC(C)CC(N)C(=O)O; Bz = O=C(c1ccccc1)*; ξP = O=C(O)C1CCCN1

target: Potassium voltage-gated channel subfamily KQT member 2 (Rattus norvegicus) (UniProt O88943); assay: KCNQ2 channel blockers in CHO-K1 cells – cell-based, FluxOR thallium flux, B-score, primary screen (AID 2156); conditions: 20 min, at 10 µM; hits give low values
Sequence (O88943 whole entry, looked up): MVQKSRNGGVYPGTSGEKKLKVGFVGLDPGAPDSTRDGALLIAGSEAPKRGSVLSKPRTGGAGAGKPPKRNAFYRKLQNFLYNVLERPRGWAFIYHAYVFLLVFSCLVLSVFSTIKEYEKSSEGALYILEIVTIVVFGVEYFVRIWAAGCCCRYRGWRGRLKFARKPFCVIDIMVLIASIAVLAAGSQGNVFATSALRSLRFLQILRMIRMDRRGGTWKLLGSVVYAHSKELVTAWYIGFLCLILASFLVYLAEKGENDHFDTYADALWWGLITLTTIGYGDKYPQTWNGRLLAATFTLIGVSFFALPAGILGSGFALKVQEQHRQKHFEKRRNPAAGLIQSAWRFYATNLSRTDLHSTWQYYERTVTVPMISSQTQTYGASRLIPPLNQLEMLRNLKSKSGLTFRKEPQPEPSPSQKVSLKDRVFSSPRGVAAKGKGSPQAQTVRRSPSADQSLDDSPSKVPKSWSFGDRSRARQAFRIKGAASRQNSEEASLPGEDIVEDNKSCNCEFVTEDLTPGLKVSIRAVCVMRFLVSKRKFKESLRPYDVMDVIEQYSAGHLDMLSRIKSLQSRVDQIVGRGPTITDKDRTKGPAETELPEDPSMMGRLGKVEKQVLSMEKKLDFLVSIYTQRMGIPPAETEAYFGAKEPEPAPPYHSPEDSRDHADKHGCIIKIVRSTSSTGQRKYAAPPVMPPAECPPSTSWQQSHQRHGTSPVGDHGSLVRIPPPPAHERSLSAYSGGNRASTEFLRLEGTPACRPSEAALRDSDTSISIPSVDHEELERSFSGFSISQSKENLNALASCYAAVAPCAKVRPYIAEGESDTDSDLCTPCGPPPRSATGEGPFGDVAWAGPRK

B-score, active:
CCOC(=O)c1c(NC(=O)CSc2cn(CC)c3ccccc23)sc2c1CCC2 -7.2
FC(F)(F)c1cccc(-c2cc3ccccc3nc2N2CCCC2)c1 -6.95
CC1CN(c2nc(-c3ccccc3)nnc2-c2ccccc2)CC(C)O1 (stereo not drawn) -6.3
COc1cc(/C=C/C(=O)N2c3ccccc3Sc3ccc(C(F)(F)F)cc32)cc(OC)c1OC -7.31
O=C(NCc1ccccc1)C1=C[C@@H](c2ccc(C(F)(F)F)cc2)C[C@@H](OCc2ccc(CO)cc2)O1 -7.51
Cc1ccc2c(c1)N(C(=O)CCC(=O)N1CCc3ccccc3C1)CCO2 -5.74
COc1cccc(-c2cc3nc4c(c(N5CCC6(CC5)OCCO6)n3n2)CCCC4)c1 -5.95
C=CCn1c(SCc2csc(C)n2)nc2scc(-c3ccc(C)o3)c2c1=O -5.75
Clc1ccccc1SCc1nc2ccccc2[nH]1 -5.77
O=C1Nc2cc(C(=O)N3CCC(N4CCCCC4)CC3)ccc2S/C1=C\c1ccccc1 -6.65
O=C(NCC1CCCO1)c1cc2c([nH]c3ccccc32)c(-c2ccc(F)cc2)n1 (stereo not drawn) -8.97
COc1cccc(-c2cnc(OC(C)(C)C)nc2OC(C)(C)C)c1 -7.02

B-score, inactive:
CC1=CC(C)(C)Nc2ccc(OC(=O)CN3C(=O)C4CCCCC4C3=O)cc21 (stereo not drawn) -1.65
Cc1cccc(N2CC(C(=O)Nc3ccccc3N3CCCC3)CC2=O)c1C (stereo not drawn)
Cn1cccc1C(=O)NNC(=O)COc1ccc(Br)cc1 -0.05
COc1ccc(C(=O)c2c3ccc([N+](=O)[O-])cc3[n+]([O-])n2CCCN)cc1 -0.22
COc1ccc(NS(=O)(=O)c2ccc(C)c(C(=O)NCC(c3cccs3)N3CCOCC3)c2)cc1 (stereo not drawn) -0.42
COc1ccc(Cl)cc1NC(=O)CCN1CCOCC1 -1.02
CC(OC(=O)CCCc1c[nH]c2ccccc12)C(=O)Nc1ccc(S(N)(=O)=O)cc1 (stereo not drawn) -1.39
O=C(COc1cccc(Cl)c1)NCc1ccccc1
O=C(Cc1ccc(S(=O)(=O)N2CCOCC2)s1)N1CCN(c2ccc(C(F)(F)F)cc2[N+](=O)[O-])CC1
CN(C)CCCN1C(=O)CSC1c1ccc([N+](=O)[O-])cc1 (stereo not drawn) -0.19
CCCCn1c(N)c(N(Cc2ccccc2OC)C(=O)COc2cc(C)ccc2Cl)c(=O)[nH]c1=O -0.97
Cc1ccc(NC(=O)C2CC(=O)N(c3ccc4c(c3)OCCO4)C2)cc1S(=O)(=O)N1CCCCCC1 (stereo not drawn) -1.45
Cc1cc(NC(=O)CSc2nc3cc(Cl)ccc3c(=O)n2Cc2ccco2)no1
CN(Cc1ccccc1)C(=O)CCc1ccccc1 -0.03
CCOc1cc(N2CCOCC2)c(OCC)cc1NC(=O)COc1cccc(Cl)c1
CCOC(=O)C1CCN(C(=O)Nc2ccc(C)c(Cl)c2)CC1
CCOc1ccc(C(=O)Nc2cc(Cl)ccc2-n2cncn2)cc1OC -0.08
CC1(c2ccccc2)CC(C)(C)N(C(=O)c2cc([N+](=O)[O-])cc([N+](=O)[O-])c2)c2ccccc21 (stereo not drawn) -1.63
CC1CCN(C(=O)COC(=O)c2cc(S(=O)(=O)N3CCOCC3)ccc2Cl)CC1
CCOc1ccc(S(=O)(=O)NCCC(=O)NCC(C)(C)N2CCOCC2)cc1
O=C(NC1CCCC1)C(c1ccco1)N(C(=O)c1csnn1)c1ccccc1 (stereo not drawn)
CCN1CCN(CCNC(=O)c2ccc3c(c2)NC(=O)/C(=C\c2ccc(OC)c(OC)c2)S3)CC1 -0.06
CC(C)CC(NC(=O)C1CCCN1C(=O)[C@@H](C)NC(=O)OCc1ccccc1)C(=O)NCC(N)=O (stereo partly drawn) (Cbz-[dA][ξP][ξL]G-NH2)
O=C(NCCCO)c1cc2c([nH]c3ccccc32)c(-c2ccc(F)cc2)n1
CCN(Cc1ccccc1)S(=O)(=O)c1cc2c3c(c1)CCN3C(=O)CC2 -0.41
COc1cc(-c2n[nH]c(=S)n2Cc2ccccc2)cc(OC)c1OC -0.07
CCCCCCOc1ccc(OC(=O)c2cccnc2)cc1
COc1cccc(NC(=O)CSc2nccn(-c3ccc4c(c3)OCCO4)c2=O)c1 -2.03
COc1ccccc1C(=O)NC(CCSC)C(=O)NNC(=O)c1ccccc1C (stereo not drawn)
COCCCN(C(=O)CSCc1ccc(C)cc1)c1c(N)n(Cc2ccccc2)c(=O)[nH]c1=O
COc1ccc(S(=O)(=O)N2CCCCC2)cc1NC(=O)C1CC(=O)N(c2ccc3c(c2)OCCO3)C1 (stereo not drawn) -0.27
Cc1cc(Nc2ccc(Br)cc2)nc2ccccc12
COc1ccc(C(CNC(=O)c2ccc(NS(=O)(=O)c3ccc(F)c(C)c3)cc2)N(C)C)cc1 (stereo not drawn)
CC(=O)Nc1ccc(Nc2c3ccccc3nc3ccccc23)cc1
Cc1ccc(S(=O)(=O)N(C)c2ccc(OCC(=O)OCC(=O)N(CC#N)c3ccccc3)cc2)cc1
Cc1ccc(C)c(-n2cc(CN3CCN(C(=O)c4ncn[nH]4)CC3)c(-c3ccccc3)n2)c1 -1.41
O=C(NCC(=O)N1CCCC(C(F)(F)F)C1)c1ccccc1F (stereo not drawn)
Cc1ccc(N2C(=O)C3CC3C2=O)cc1 (stereo not drawn)
CC(=O)c1c(C)[nH]c(C(=O)CN2C(=O)NC(C)(C)C2=O)c1C
CCOC(=O)CSc1nc2c(c(=O)n(C)c(=O)n2C)n1Cc1ccccc1F
Cc1ncc(CO)c(/C=N/NC(=O)c2cccc(S(=O)(=O)N3CCCC3)c2)c1O -2.49
Cc1cc(C)cc(NC(=O)COc2coc(CN3CCN(c4ccccc4)CC3)cc2=O)c1
COc1cc(OC)cc(C(=O)NNC(=O)CNC(=O)c2ccc(Br)o2)c1 -1.49
Cc1ccc2cc(CCNC(=O)c3c(-c4ccccc4Cl)noc3C)c(=O)[nH]c2c1 -1.13
O=C(NC(Cc1ccccc1)C(=O)N1CCCC1C(=O)O)c1ccccc1 (stereo not drawn) (Bz-Phe-Pro-OH; configuration not given here) -0.06
COc1ccc(Cl)cc1NS(=O)(=O)c1cccc(C(=O)NC2CCC(O)CC2)c1 (stereo not drawn)
